# Reference: PubChem BioAssay
# “And” between values parts separate entries of the source, which are not always exact repeats. Identical values can stand only once. Records with an inconclusive call do not appear. For some of these results: Results with a measured potency or affinity are listed apart. Some structures have more than one record in an assay (separate samples or runs), and their calls can disagree. The source made the active and inactive calls. Unless noted, no rule for the calls is given here.
# Tests used:
# [1] = biological target: ATP-dependent translocase ABCB1 (Homo sapiens) (UniProt P08183); assay: MDR1 (ABCB1) efflux transporter inhibition, cell-based (AID 377; in the data active = fluorescence slope change above about 50%); details: MDR1-expressing cells, fluorescent substrate accumulation slope; stronger effect = higher value; concentration not given here
# [2] = polyglutamine-triggered caspase-3 activation inhibitors, cell-based (AID 1583); details: polyglutamine-induced caspase-3 activation, cell assay; stronger effect = higher value;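 tested at 10 µM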
# [3] = suppressors of polyQ aggregation in yeast, 75Q-TubU reporter (AID 1593); details: Yeast 75Q polyglutamine aggregation reporter
# [4] = rescue of polyQ-huntingtin neuronal dysfunction in worms, whole organism, C. elegans mechanosensory neurons, N-terminal huntingtin (AID 1599); details: touch response, stronger effect = higher value
# [5] = inhibitors of mitochondrial cytochrome c release, biochemical, purified mitochondria (AID 1603); details: stronger effect = lower value;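 also: mouse liver mitochondria challenged with calcium chloride; signal normalized to the plate average as 100%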
# [6] = inhibitors of polyQ protein aggregation (AID 1604); details: polyglutamine-induced protein aggregation inhibition assay; stronger effect = higher value; tested at 2.5 µM
# [7] = enhancers of glutamate uptake in motor neurons, MN-1 cell line (AID 1612); details: MN-1 motor neuron cells, stronger effect = higher value;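 also: tested at 1 µM final; 0% = mean of DMSO vehicle wells on each plate; positive means more glutamate uptake than control and negative means less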
# [8] = reducers of polyQ inclusions in PC12 cells, cell-based, NGF-treated PC12, GFPQ80 (AID 1614); details: PC12 NGF-treated GFP-polyQ80 inclusion reduction;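 also: lower means fewer inclusions and 0 means no inclusions at all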
# [9] = suppressors of polyglutamine aggregation in yeast, 75Q-TubH (AID 1616); details: S. cerevisiae 75Q-TubH polyglutamine aggregation suppression; stronger effect = higher value
# [10] = hESC survival regulators, cell-based (AID 493140); details: human embryonic stem cell survival screen; stronger effect = higher value;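 also: cells exposed to compounds for four days before counting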
# [11] = liver-stage malaria parasite growth inhibition, primary screen, cell-based, HepG2, luciferase luminescence, HepG2 viability (AID 624349; in the data active = parasite load remaining mostly below about 12%, no sharp cut-off; inactive = mostly above about 10%;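 also: 100% = mean of DMSO negative control wells on the same plate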); details: P. berghei liver stage in HepG2, luciferase luminescence, concentration not given here; parasite load remaining: stronger effect = lower value; viability: measured here: HepG2 viability without parasites
# [12] = biological target: 6-phosphogluconate dehydrogenase, decarboxylating (Homo sapiens) (UniProt P52209); assay: 6PGD enzyme inhibitors, primary screen, biochemical, human, recombinant enzyme, NADPH absorbance (AID 1159550;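 active = at least 20% inhibition of 6-phosphogluconate dehydrogenase activity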); details: recombinant 6PGD, NADPH absorbance 341 nm; at 10 µM; stronger effect = higher value
# [13] = sensitizers of A549 cells to miR-34 induction, primary screen, imaging, A549 dox-inducible miR-34, nuclei and caspase counts (AID 1347080;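 active = compounds whose cell count with miR-34 switched on is under 0.7 times the count with it off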); details: A549 miR-34 inducible, Hoechst nuclei count, 48 h
# [14] = survival rescue of mitochondrial mutant cells in low glucose, primary screen, MELAS cybrids, Rieske KO mouse fibroblasts, CellTiter-Glo (AID 1508586;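 active = mean z-score across replicates of 1.96 or higher in either the MELAS or the Rieske mutant cell line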;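 also: z relative to plate mean and SD of compound and empty wells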)
# [15] = biological target: NAD(+) hydrolase SARM1 (Homo sapiens) (UniProt Q6SZW1); assay: SARM1 TIR NADase inhibitors, cell lysate, NAD-Glo luminescence (AID 1508614;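 active = compound whose remaining NAD level is above about 45 nM, limit read from the data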;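 also: higher remaining NAD means stronger inhibition of SARM1 NADase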); details: SAM-TIR HEK293T lysate NADase, at 1 µM, stronger effect = higher value
# [16] = biological target: Mitogen-activated protein kinase 7 (Homo sapiens) (UniProt Q13164); assay: ERK5 transactivation activators in reporter cells, primary screen, cell-based, HTS (AID 1508626;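 active = luciferase signal above three times the same-plate solvent-only control wells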;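 also: luciferase driven by Gal4-ERK5 fusion binding five Gal4 sites before minimal TATA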); details: HeLa Gal4-ERK5 transactivation, 18 h, at 5 µM, stronger effect = higher value
# [17] = circadian clock period modulators, cell-based, LOPAC library, luminescence reporter (AID 2774); details: circadian reporter cells, at 7 µM, actives lie on both sides;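 also: values are relative to mean of DMSO wells on each plate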
# [18] = tested on: Hepatitis C virus NS3 helicase; assay: HCV NS3 helicase inhibitors, primary screen, biochemical, fluorescence polarization, LOPAC1280 library (AID 687035; in the data active = inhibition above about 37%); details: Purified HCV NS3 helicase, Cy5-dT15 ssDNA binding fluorescence polarization; stronger effect = higher value; concentration not given here
# [19] = Cy5 fluorescence quenching or enhancement artefacts, artefact control for HCV NS3 helicase inhibitor project, biochemical, LOPAC1280 (AID 687037); details: Cy5-DNA-NS3h complex fluorescence interference counterscreen
# [20] = phospholipid biosynthesis inhibitors in animal cells, primary screen, cell-based, LOPAC library, screen 4 (AID 1347384); details: phospholipid biosynthesis inhibition screen, at 10 µM
# [21] = viability rescue of complex I mutant cybrids, primary screen, cell-based, galactose medium, ATP luminescence (AID 1645843;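 active = z-score of at least 1.8 in each of two replicates, scored against plate mean and spread of sample wells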;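 also: positive z means more ATP and so rescue of galactose-driven cybrid death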); details: complex I mutant cybrid cells, 72 h, stronger effect = higher value
# [22] = inhibitors of Cryptococcus chitosan production, flow cytometry, Cibacron Brilliant Red staining (AID 1347148); details: Cryptococcus neoformans chitosan, stronger effect = lower value; at 10 µM unless noted;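 also: compound exposure lasted three days at 37 degrees C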
# [23] = protection against mutant huntingtin cytotoxicity, PC12 cells, LDH release (AID 1610); details: PC12 mutant huntingtin toxicity, final LDH at 4 uM, stronger effect = lower value
# [24] = growth inhibition of DIPG glioma cells, dose response, cell-based, SU-DIPG-IV, MIPE4.0, CellTiter-Glo, qHTS (AID 1347063; cut-off not given, nearly all actives have AC50 up to about 30 µM;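 also: compound exposure lasted 48 hours before the viability readout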); details: SU-DIPG-IV viability, CellTiter-Glo ATP luminescence
# [25] = viability loss in pontine glioma line – cell-based, SU-DIPG-XXV, MIPE5.0, CellTiter-Glo, qHTS, dose response (AID 1347065; cut-off not given, nearly all actives have AC50 up to about 26 µM;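 also: cells exposed to compound for 48 hours before ATP readout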); details: CellTiter-Glo ATP luminescence
# [26] = SU-DIPG-VI glioma cell viability, MIPE4.0 library, CellTiter-Glo luminescence, qHTS (AID 1347066; cut-off not given, nearly all actives have AC50 up to about 30 µM;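 also: cells exposed to compound for 48 hours before readout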); details: CellTiter-Glo ATP luminescence
# [27] = stronger effect = lower value, cell number ratio, induced over uninduced
# [28] = measured here: relative caspase fold change +Dox/-Dox
# [29] = measured here: total cells with miR-34 induction, stronger effect = lower value
# [30] = measured here: total cells without miR-34 induction
# [31] = MELAS cybrid survival, CellTiter-Glo 48 h, stronger effect = higher value
# [32] = Rieske KO mouse fibroblast survival, CellTiter-Glo 72 h
# 6-phosphogluconate dehydrogenase, decarboxylating (Homo sapiens), sequence (P52209 whole entry, looked up): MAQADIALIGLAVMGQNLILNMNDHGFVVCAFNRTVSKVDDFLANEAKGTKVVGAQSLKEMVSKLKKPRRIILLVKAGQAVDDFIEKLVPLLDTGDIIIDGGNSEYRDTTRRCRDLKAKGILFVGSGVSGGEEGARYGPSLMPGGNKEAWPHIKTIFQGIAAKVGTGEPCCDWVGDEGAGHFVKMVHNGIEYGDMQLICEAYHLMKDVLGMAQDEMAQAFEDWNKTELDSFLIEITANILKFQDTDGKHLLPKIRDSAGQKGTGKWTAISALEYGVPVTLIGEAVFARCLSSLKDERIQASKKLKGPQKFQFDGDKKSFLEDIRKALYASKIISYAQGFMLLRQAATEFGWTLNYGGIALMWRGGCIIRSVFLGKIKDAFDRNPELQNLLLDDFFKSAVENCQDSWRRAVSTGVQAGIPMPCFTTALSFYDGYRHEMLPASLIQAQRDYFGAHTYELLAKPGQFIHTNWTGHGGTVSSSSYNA
# Mitogen-activated protein kinase 7 (Homo sapiens), sequence (Q13164 whole entry, looked up, the tested form may be a part): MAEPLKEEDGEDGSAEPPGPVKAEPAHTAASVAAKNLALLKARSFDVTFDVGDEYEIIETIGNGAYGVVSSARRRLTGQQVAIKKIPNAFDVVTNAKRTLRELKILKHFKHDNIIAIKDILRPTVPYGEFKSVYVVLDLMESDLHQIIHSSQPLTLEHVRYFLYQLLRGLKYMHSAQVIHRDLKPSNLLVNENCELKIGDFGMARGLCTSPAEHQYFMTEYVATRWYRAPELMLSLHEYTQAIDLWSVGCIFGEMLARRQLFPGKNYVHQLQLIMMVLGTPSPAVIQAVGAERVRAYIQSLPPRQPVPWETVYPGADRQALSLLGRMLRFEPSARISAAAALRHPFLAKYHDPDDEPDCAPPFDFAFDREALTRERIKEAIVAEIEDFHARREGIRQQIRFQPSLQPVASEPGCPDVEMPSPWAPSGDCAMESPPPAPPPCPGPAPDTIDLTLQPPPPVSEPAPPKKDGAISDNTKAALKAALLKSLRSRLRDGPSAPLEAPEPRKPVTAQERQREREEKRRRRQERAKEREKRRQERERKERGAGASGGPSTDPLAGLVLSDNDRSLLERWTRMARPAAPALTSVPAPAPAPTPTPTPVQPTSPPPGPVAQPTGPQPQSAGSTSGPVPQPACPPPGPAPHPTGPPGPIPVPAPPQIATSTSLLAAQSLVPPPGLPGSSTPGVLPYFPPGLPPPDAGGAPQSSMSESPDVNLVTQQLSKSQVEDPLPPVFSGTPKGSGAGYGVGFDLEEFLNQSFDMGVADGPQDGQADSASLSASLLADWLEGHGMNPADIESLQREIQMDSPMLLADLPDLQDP
# NAD(+) hydrolase SARM1 (Homo sapiens), sequence (Q6SZW1 whole entry, looked up, the tested form may be a part): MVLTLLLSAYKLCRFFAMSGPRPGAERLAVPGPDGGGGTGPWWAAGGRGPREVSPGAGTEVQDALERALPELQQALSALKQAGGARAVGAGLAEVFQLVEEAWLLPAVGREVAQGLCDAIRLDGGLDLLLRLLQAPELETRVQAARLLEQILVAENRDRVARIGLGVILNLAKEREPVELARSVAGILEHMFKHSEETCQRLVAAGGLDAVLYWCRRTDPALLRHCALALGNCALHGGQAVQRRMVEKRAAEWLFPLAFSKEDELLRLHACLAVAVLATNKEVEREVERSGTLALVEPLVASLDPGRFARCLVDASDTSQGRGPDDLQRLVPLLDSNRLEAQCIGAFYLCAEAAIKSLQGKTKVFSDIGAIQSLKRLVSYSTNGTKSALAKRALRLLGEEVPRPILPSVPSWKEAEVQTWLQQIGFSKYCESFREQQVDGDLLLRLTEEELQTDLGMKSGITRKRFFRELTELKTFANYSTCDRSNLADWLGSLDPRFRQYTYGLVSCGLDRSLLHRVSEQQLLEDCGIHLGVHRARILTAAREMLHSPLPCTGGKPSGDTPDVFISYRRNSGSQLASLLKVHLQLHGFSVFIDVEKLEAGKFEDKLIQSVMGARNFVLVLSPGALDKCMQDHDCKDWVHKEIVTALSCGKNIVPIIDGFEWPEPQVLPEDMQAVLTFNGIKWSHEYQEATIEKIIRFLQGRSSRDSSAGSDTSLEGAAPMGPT
# ATP-dependent translocase ABCB1 (Homo sapiens), sequence (P08183 whole entry, looked up): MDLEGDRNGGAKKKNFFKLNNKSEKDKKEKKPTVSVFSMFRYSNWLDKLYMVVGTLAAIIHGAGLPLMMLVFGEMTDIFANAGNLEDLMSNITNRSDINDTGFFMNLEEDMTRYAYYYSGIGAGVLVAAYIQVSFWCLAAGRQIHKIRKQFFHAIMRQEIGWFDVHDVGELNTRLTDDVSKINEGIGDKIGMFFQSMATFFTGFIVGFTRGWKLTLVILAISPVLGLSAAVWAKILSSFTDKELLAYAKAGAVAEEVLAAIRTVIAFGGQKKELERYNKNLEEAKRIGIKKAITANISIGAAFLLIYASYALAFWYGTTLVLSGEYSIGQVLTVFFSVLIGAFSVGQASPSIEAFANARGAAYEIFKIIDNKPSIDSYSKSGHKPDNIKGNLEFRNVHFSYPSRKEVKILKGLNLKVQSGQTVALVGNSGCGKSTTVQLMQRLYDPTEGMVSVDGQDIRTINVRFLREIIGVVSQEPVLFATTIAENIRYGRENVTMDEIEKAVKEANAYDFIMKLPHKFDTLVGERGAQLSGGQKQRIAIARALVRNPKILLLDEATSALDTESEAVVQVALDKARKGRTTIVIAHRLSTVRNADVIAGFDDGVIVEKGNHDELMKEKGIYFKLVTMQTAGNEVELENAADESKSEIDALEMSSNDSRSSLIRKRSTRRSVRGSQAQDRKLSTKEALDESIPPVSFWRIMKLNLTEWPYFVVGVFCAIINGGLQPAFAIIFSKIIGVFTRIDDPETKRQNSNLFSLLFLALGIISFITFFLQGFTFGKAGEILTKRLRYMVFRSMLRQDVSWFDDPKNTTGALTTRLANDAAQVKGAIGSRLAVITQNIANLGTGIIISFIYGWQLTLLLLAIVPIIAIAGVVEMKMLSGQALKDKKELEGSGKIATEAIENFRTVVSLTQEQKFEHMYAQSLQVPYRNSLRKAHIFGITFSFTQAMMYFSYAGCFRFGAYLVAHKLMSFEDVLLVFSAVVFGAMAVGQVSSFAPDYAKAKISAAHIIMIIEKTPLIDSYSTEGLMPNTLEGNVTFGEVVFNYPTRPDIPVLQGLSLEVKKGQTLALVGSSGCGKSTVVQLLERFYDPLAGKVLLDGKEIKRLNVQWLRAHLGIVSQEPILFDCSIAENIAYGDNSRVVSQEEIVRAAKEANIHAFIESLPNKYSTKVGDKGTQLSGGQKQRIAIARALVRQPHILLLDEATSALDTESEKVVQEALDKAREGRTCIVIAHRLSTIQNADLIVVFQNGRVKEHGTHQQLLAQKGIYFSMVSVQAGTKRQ
structure (smiles),measurement,setting,value
CC(Oc1ccccc1)C(=O)N[C@@H]1C(=O)N2[C@@H]1SC(C)(C)[C@@H]2C(=O)O (stereo not given in full),fluorescence slope change,[1],56.9% (active)
same,inhibition,[2],11.2%
same,score,[3],1.4
same,rescue above control,[4],-10.5
same,cytochrome c release ratio,[5],1.15
same,inhibition of aggregation,[6],78.9%
same,glutamate uptake change,[7],10.6%
same,inclusion score,[8],2
same,aggregation suppression score,[9],1.29
same,survival,[10],7.92 (inactive)
same,parasite load remaining,[11],116% (inactive) and 55% (inactive)
same,viability,[11],109% and 84.1%
same,inhibition,[12],1.89% (inactive)
same,fold change,[13]; [27],0.935 (inactive) and 0.907 (inactive)
same,fold change,[13]; [28],1.21 and 2.74
same,cell count,[13]; [29],8390 and 12400
same,cell count,[13]; [30],8980 and 13600
same,z-score,[14]; [31],-0.192 (inactive)
same,z-score,[14]; [32],-0.917
same,remaining NAD,[15],10 nM (inactive)
same,luciferase signal,[16],36 AU (inactive)
C=C(C)C1CC=C(C(=O)O)CC1 (stereo not given),period change,[17],0.05 h (inactive)
same,inhibition,[18],2% (inactive)
same,fluorescence ratio (interference),[19],0.9 (inactive)
same,inhibition,[12],7.19% (inactive)
same,fold change,[13]; [27],0.98 (inactive)
same,fold change,[13]; [28],1.41
same,cell count,[13]; [29],9720
same,cell count,[13]; [30],9920
same,outcome,[20],inactive
same,z-score,[21],1.06 (inactive)
NCCCCCCNS(=O)(=O)c1cccc2c(Cl)cccc12,inhibition,[2],-15.2% and 22.6% and 2.95%
same,score,[3],1.04 and 1.62 and 0.88
same,rescue above control,[4],4.12 and -5.26 and -2.52
same,cytochrome c release ratio,[5],1.16 and 0.95 and 1.09
same,inhibition of aggregation,[6],51% and 55.6% and 36.6%
same,glutamate uptake change,[7],18.7% and -10.2% and 14.1%
same,inclusion score,[8],1
same,aggregation suppression score,[9],0.802 and 0.897 and 0.965
same,period change,[17],0.025 h (inactive)
same,inhibition,[12],8.63% (inactive)
same,fold change,[13]; [27],0.955 (inactive)
same,fold change,[13]; [28],0.859
same,cell count,[13]; [29],4060
same,cell count,[13]; [30],4250
same,fold fluorescence,[22],9.13 [at 132.5 µM] (inactive)
NC(=NCc1ccccc1)NC(=O)c1nc(Cl)c(N)nc1N,fluorescence slope change,[1],28% (inactive)
same,inhibition,[2],7.39%
same,score,[3],1.09
same,rescue above control,[4],5.46
same,cytochrome c release ratio,[5],0.99
same,inhibition of aggregation,[6],14.3%
same,normalised LDH release,[23],1.01
same,glutamate uptake change,[7],12.4%
same,aggregation suppression score,[9],1.26
same,period change,[17],0.11 h (inactive)
same,survival,[10],1.67 (inactive)
same,parasite load remaining,[11],116% (inactive) and 20% (inactive)
same,viability,[11],89.9% and 61%
same,inhibition,[18],-1% (inactive)
same,fluorescence ratio (interference),[19],1 (inactive)
same,inhibition,[12],-0.294% (inactive)
same,outcome,[24],inactive
same,AC50,[25],18.6 µM (active)
same,outcome,[26],inactive
same,fold fluorescence,[22],5.57 [at 156.4 µM] (inactive)
same,outcome,[20],inactive
same,z-score,[14]; [31],2.18 (active) and 1.24 (inactive)
same,z-score,[14]; [32],1.18 and 1.91
same,luciferase signal,[16],56 AU (inactive)
same,z-score,[21],-0.87 (inactive) and -0.455 (inactive)
CC(=O)NCCc1c[nH]c2ccc(O)cc12,inhibition,[2],26.8%
same,score,[3],1.5
same,rescue above control,[4],2.04
same,cytochrome c release ratio,[5],0.84
same,inhibition of aggregation,[6],31.4%
same,glutamate uptake change,[7],0.88%
same,inclusion score,[8],2
same,aggregation suppression score,[9],1.34
same,period change,[17],-0.07 h (inactive)
same,inhibition,[18],0% (inactive)
same,fluorescence ratio (interference),[19],1 (inactive)
same,inhibition,[12],8.58% (inactive)
same,fold change,[13]; [27],1.02 (inactive)
same,fold change,[13]; [28],1.87
same,cell count,[13]; [29],10700
same,cell count,[13]; [30],10400
same,outcome,[20],inactive
same,luciferase signal,[16],32 AU (inactive)
same,z-score,[21],0.08 (inactive)
C[C@@H]1C(=O)O[C@H]2C[C@@]34[C@H]5C[C@@H](C(C)(C)C)[C@]36[C@@H](OC(=O)[C@@H]6O)O[C@@]4(C(=O)O5)[C@]21O,parasite load remaining,[11],48.8% (inactive)
same,viability,[11],110%
same,inhibition,[12],0.379% (inactive)
same,fold change,[13]; [27],0.95 (inactive)
same,fold change,[13]; [28],1.75
same,cell count,[13]; [29],10300
same,cell count,[13]; [30],10800
same,z-score,[14]; [31],0.0275 (inactive)
same,z-score,[14]; [32],-1.08
same,z-score,[21],0.435 (inactive)
C[C@@H]1C[C@H]2[C@@H]3C[C@H](F)C4=CC(=O)C=C[C@]4(C)[C@@]3(F)[C@@H](O)C[C@]2(C)[C@@]1(O)C(=O)COC(=O)C(C)(C)C,inhibition,[12],8.08% (inactive)
same,z-score,[14]; [31],0.627 (inactive)
same,z-score,[14]; [32],0.671
same,remaining NAD,[15],10 nM (inactive)
C[N+](C)(C)CCOP(=O)([O-])OP(=O)(O)OC[C@H]1O[C@@H](n2ccc(N)nc2=O)[C@H](O)[C@@H]1O,inhibition,[12],-4.56% (inactive)
same,remaining NAD,[15],10 nM (inactive)
same,luciferase signal,[16],76 AU (inactive)
COC(=O)C[C@H]1C(C)(C)[C@@H](O)[C@@H]2CC3=C4C=C(OC)O[C@@H](c5ccoc5)[C@]4(C)CCC3[C@@]1(C)C2=O (stereo not given in full),inhibition,[12],1.56% (inactive)
same,luciferase signal,[16],28 AU (inactive)
CCCCC[C@@H](O)[C@H]1C(=O)O[C@H](C)[C@@H](O)/C=C/C=C/C=C/C=C/C=C(\C)[C@@H](O)C[C@H](O)C[C@H](O)C[C@H](O)C[C@H](O)C[C@H](O)C[C@@H]1O,inhibition,[12],6.12% (inactive)
same,fold change,[13]; [27],1.04 (inactive)
same,fold change,[13]; [28],1.06
same,cell count,[13]; [29],6150
same,cell count,[13]; [30],5900
same,luciferase signal,[16],72 AU (inactive)
